Experimental data: PubChem BioAssay (NCATS)
Results filed as inconclusive are left out. Activity calls are given as the source filed them. Unless noted, calls come from the whole dose curve; as a rule, active = well fitted curve in either direction with a large enough effect (not every such curve was filed as active); inconclusive = small, poorly fitted or top-dose-only effect, or another doubt; inactive = flat fitted curve, though single readings scatter.

Experiments:
[1] = AP1 Signaling Pathway (AID 357); details: ME-180 AP-1-bla reporter, EGF-induced, beta-lactamase ratio, 5 h; at 17.2 µM (top of the series) unless noted;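 note: ME-180 reporter cells stimulated with EGF at its EC50 level; % is set by controls: 0 for no effect and ±100 for the full control effect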
How it was run: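 Cells are seeded overnight, exposed to compound titrations and an EC50 level of EGF for 5 hours at 37 °C, then loaded with CCF4 dye for 2.5 hours. Beta-lactamase activity under the AP-1 element is read as a blue/green ratio.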

[2] = NFAT Signaling Pathway (AID 444); details: Jurkat NFAT-bla M1, carbachol, beta-lactamase ratio, 5 h; at 17.2 µM (top of the series) unless noted;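 note: carbachol stimulus at about its EC50 of 1 µM final; % is set by controls: 0 for no effect and ±100 for the full control effect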
How it was run: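 Read-out: CCF4 FRET ratio (460 nm/530 nm) after 1 h RT dye loading, used for %activity and AC50 from titration series. Cells: Jurkat NFAT-β-lactamase/M1 line, treated with compound plus 1 uM carbachol for 5 h, 37 °C.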

[3] = Stat Signaling Pathway (AID 446);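 note: ME-180 cervical cancer cells given 40 pM IL-6 alongside compound; SIE-controlled beta-lactamase reporter measured as 460/530 nm FRET emission ratio; % is set by controls: 0 for no effect and ±100 for the full control effect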
How it was run: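 ME-180 SIE-bla cells; overnight plating; cpd + IL-6 40 pM, 5 h, 37 C; LiveBLAzer 2.5 h RT; 460/530 nm emission ratio. Normalized to 300 pM IL-6 and 125 nM JAK inhibitor controls.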

[4] = molecular target: Glucocorticoid receptor (Homo sapiens) (UniProt P04150); assay: GR-GFP Redistribution (AID 450;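 active = compounds whose dose series gives a full or clear partial fitted curve of increased nuclear translocation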; note: potency is the fitted concentration of half-maximal effect); details: U2OS GR-GFP nuclear translocation, laser cytometry, 2 h
Chain of Glucocorticoid receptor (Homo sapiens) (P04150 whole entry, looked up): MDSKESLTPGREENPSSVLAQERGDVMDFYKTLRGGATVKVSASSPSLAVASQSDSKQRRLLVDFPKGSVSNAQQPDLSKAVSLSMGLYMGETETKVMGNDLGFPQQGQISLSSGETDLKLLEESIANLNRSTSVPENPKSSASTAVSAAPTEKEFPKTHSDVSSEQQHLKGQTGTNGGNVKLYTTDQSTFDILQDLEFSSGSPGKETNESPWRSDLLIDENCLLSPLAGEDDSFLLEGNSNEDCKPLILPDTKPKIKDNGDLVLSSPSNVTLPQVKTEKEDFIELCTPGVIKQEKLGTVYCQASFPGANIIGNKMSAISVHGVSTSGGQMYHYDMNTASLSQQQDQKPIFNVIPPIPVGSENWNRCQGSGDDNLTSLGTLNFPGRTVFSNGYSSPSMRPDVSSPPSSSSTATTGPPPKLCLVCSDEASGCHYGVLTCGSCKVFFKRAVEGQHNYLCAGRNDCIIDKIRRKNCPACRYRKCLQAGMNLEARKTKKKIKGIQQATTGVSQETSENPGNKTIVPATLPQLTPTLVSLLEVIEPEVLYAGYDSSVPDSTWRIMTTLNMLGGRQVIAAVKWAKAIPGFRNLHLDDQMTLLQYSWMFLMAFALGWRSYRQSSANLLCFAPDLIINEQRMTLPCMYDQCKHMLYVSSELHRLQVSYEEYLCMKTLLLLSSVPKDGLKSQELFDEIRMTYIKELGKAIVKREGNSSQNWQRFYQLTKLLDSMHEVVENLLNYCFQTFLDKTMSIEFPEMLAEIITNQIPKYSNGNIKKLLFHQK

[5] = qHTS Assay for Identification of Small Molecule Agonists for Hypoxia Response Element Signaling Pathway (AID 914; active = well fitted activation curve with a large enough effect in the signal ratio, with a control signal flat, not every such curve was filed as active; the % refers to the signal ratio; note: % of control where 0% means no effect); details: ME-180 (cervical carcinoma) HRE-bla reporter, beta-lactamase ratio, CoCl2, 17 h; activation: active compounds read high
How it was run: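 A beta-lactamase reporter under hypoxia response element control in ME-180 cells served as the system. Compound titrations plus EC50 CoCl2 ran 17 h at 37 degrees Celsius; AC50 values were fitted from %Activity.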

CNCCc1nc(N)n[nH]1
inactive: activity change, negative = inhibition [1] 16.9% | activity change, negative = inhibition [2] -10.7% | outcome [3] | Potency [4] > 20.6 µM | activation [5] 12.1%

CCCCC1(CN2CCCC2=O)C(=O)NC(=O)NC1=O
inactive: activity change, negative = inhibition [1] 7.49% | activity change, negative = inhibition [2] -2.56% | outcome [3] | Potency [4] > 20.6 µM

OC1(c2ccc(F)cc2)CCNC1 (stereo not drawn)
inactive: activity change, negative = inhibition [1] 7.87% | activity change, negative = inhibition [2] -14.3% | outcome [3] | Potency [4] > 20.6 µM
